Source: the supplement of paper PMC11482750
± gives the standard deviation of the averaged measurements.

Compound: C=CCN=C=S [allyl isothiocyanate]
Test: control-subtracted net OSN firing rate; higher = stronger neuronal activation
Details: odorant dilution (vol/vol): 1/100
Procedure, shortened: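 Responses come from single sensillum recordings of palp or antennal olfactory sensory neurons in 1–5-day-old fed female Scaptomyza species or D. melanogaster wild-type, mutant or at1 empty-neuron lines with Or42a homologs. Stimuli were 1 s pulses of odorant at 1:100 vol/vol in mineral oil or dimethyl sulfoxide into 16 ml/min filtered air. Spikes from 0.2 s after onset, counted over 0.5 s, were background-subtracted, doubled, solvent-corrected and averaged over replicates.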

Row | Target | control-subtracted net OSN firing rate
1 | Canton-S (D. melanogaster) ab1b | 15.3 ± 20 spikes/s
2 | Canton-S (D. melanogaster) ab1d | -4.33 ± 9.1 spikes/s
3 | Canton-S (D. melanogaster) at4a | -3 ± 7.5 spikes/s
4 | Canton-S (D. melanogaster) ab5b | -3.14 ± 11 spikes/s
5 | Canton-S (D. melanogaster) ai3a | 0.667 ± 6 spikes/s
6 | Canton-S (D. melanogaster) ab1c | -3.33 ± 11 spikes/s
7 | Canton-S (D. melanogaster) ab1a | -3.67 ± 15 spikes/s
8 | Canton-S (D. melanogaster) ab6a | 2.67 ± 5.9 spikes/s
9 | Canton-S (D. melanogaster) ab8a | 31.1 ± 18 spikes/s
10 | Canton-S (D. melanogaster) ab4a | 83.1 ± 18 spikes/s
11 | Canton-S (D. melanogaster) ab2b | -6 ± 4 spikes/s
12 | TrpA1- (D. melanogaster) pb1a | 152 ± 22 spikes/s
13 | Canton-S (D. melanogaster) ab9b | 2.33 ± 17 spikes/s
14 | Canton-S (D. melanogaster) ab9a | 41 ± 45 spikes/s
15 | Canton-S (D. melanogaster) ai3b | 3.67 ± 7.3 spikes/s
16 | Canton-S (D. melanogaster) ab7a | -8.86 ± 13 spikes/s
17 | Canton-S (D. melanogaster) ab3b | -4.33 ± 7.5 spikes/s

Row | Target | control-subtracted net OSN firing rate
18 | Canton-S (D. melanogaster) ab5a | -2 ± 7.1 spikes/s
19 | Canton-S (D. melanogaster) ab4b | -2.57 ± 3.2 spikes/s
20 | Or42a- (D. melanogaster) pb1a | -2.5 ± 4 spikes/s
21 | Canton-S (D. melanogaster) at4b | -3 ± 6.5 spikes/s
22 | Canton-S (D. melanogaster) ab2a | -1.33 ± 2.4 spikes/s
23 | Canton-S (D. melanogaster) ab6b | -5.33 ± 19 spikes/s
24 | Canton-S (D. melanogaster) at1 | -0.286 ± 14 spikes/s
25 | Canton-S (D. melanogaster) ai2a | 4 ± 7.8 spikes/s
26 | Canton-S (D. melanogaster) ab10a | 8.8 ± 6.8 spikes/s
27 | Canton-S (D. melanogaster) ai3c | 6 ± 13 spikes/s
28 | Canton-S (D. melanogaster) ai2b | -1.14 ± 4.3 spikes/s
29 | w1118 (D. melanogaster) pb1a | 91.3 ± 46 spikes/s
30 | Canton-S (D. melanogaster) ab7b | -5.14 ± 9.4 spikes/s
31 | Canton-S (D. melanogaster) at4c | 1.33 ± 4.7 spikes/s
32 | Canton-S (D. melanogaster) ab3a | 30 ± 16 spikes/s
33 | Canton-S (D. melanogaster) ab10b | 0.4 ± 5.7 spikes/s
34 | Canton-S (D. melanogaster) ab8b | 45.4 ± 36 spikes/s
